± gives the standard deviation of the averaged measurements. In all, about 25,000 sequences were measured (“ln(normalized median fluorescence intensity)”: median about 8.6, highest 2% from about 10 on). The entries come from a sample that favours the highest values as a whole.
The sequences below were run on PfAP2-EXP AP2 domain (GST-tagged) (assay: gcPBM binding intensity (ln(normalized median fluorescence intensity)); higher = stronger DNA binding).
Method in brief: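 Plasmodium falciparum DNA-binding domains carrying a GST tag were expressed in E. coli and applied for 1 h, at about 25 μg on average, to an Agilent 4 × 180k array. The array held primer-extended double-stranded 36-bp intergenic genomic probes together with negative controls, and binding took place in 1× PBS with 1% milk, 0.2 mg/ml BSA, 0.5% salmon testes DNA and 0.03% Triton X-100. An Alexa488 anti-GST antibody detected bound protein, and the array was scanned at 488 nm. Binding intensity is taken as the highest Masliner-normalised natural-log median intensity across replicate spots of either probe orientation.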

Row | Sequence | gcPBM binding intensity (ln)
1 | TGTTGTAAATATGTTTGTACATAAATATATTATTTA [XGTACX_site5442] | 8.38 ± 0.35
2 | TTTATTAATTTATAGTGTACATATTAATAATATATT [XGTACX_site7949] | 8.35 ± 0.2
3 | TACACAAGGGGAAAAATATATATATATATATATATA [TGCATGCA_negctrl_site217] | 10.2 ± 0.57
4 | ATATATATATATATATGTACATATATTTTTATTTAT [XGTACX_site3508] | 10.3 ± 0.26
5 | CCTTGATATATATAAAGTACATATATATATATATAT [XGTACX_site4325] | 10.2 ± 0.24
6 | CCAAATTTATAAAGAACACACACATATATATATATA [CACACA_site7900] | 9.99 ± 0.4
7 | AGTGTGCTCAGCTTAGCACAAATTGGAATACCATGT [CACACA_negctrl_site367] | 8.63 ± 0.4
8 | TAATTTTTTAAACACACACACATATATATATATATA [CACACA_site4230] | 10.2 ± 0.3
9 | TAGTTGTGAGTTACATGTACATGTATTTATTTTTTA [XGTACX_site7088] | 8.88 ± 0.47
10 | TTTATTCTCAAACACACACACATATATATATATATA [CACACA_site2895] | 10.2 ± 0.51
11 | AATTTCTATTTTGTGAGTACATACTCCTATTATATA [XGTACX_site3210] | 8.78 ± 0.26
12 | TATATAGTAATTTATTCACACAATTGGCACACCTCA [CACACA_site4679] | 8.71 ± 0.35
13 | CATATTTTGAACTTCACACATATATATATATATATA [CACACA_site4228] | 10.2 ± 0.3
14 | ATATATATATATATATGTACATATTATTCTCATTGT [XGTACX_site6259] | 9.88 ± 0.28
15 | TTTTAAACAGGACACACACACATATATATATATATA [CACACA_site4664] | 10.1 ± 0.42
16 | ATAAAAAAAAAAAAAAGTACACATATAAAAGTATTG [XGTACX_site8265] | 8.42 ± 0.41
17 | ATATTAGATTAATTTACACACAGAAAATGAGATTTT [CACACA_site541] | 8.21 ± 0.36
18 | CAAGAAACAGTGATACGTACACATATATATATATAT [XGTACX_site3229] | 10.2 ± 0.32
19 | AATATTTTACAATACACATGCAAATAATATTCTAAA [TGCATGCA_site618] | 8.63 ± 0.39
20 | ATATATATATATGTATGTACACATATTTTTTAACTT [XGTACX_site431] | 10.42 ± 0.042
21 | ATATAAATATAGTGTGCACACACATAATATATATAT [CACACA_site8713] | 9.38 ± 0.057
22 | CCACTATATAAAATCACACATTTATATTATACATAT [CACACA_site4570] | 8.43 ± 0.4
23 | TTATATACATAAAAATGTACTTTTTATAAAATATAT [XGTACX_site8281] | 8.21 ± 0.18
24 | CATATTTTATTATATACATGCAATTTTAATATATAT [TGCATGCA_site544] | 8.59 ± 0.25
25 | TTTTATGTTCTTAATGCACACTTATAAGTATCTTAT [CACACA_site4895] | 9.07 ± 0.21

Row | Sequence | gcPBM binding intensity (ln)
26 | ATTATATAGAATTGTACATGCGAATTGTATAACGAT [TGCATGCA_site125] | 9.31 ± 0.57
27 | TATTCCTAATTTAAAAGTACATATATATATATATAT [XGTACX_site3008] | 10.2 ± 0.54
28 | TGTATAAATATAATCACACATATATATATATATATA [CACACA_site4365] | 10.3 ± 0.73
29 | TATAAATATAAATATACACACATATATATATATATA [CACACA_site1678] | 9.99 ± 0.4
30 | AATTATGGGGAAAAGACACACATATATATATATATA [CACACA_site2589] | 10.3 ± 0.31
31 | GTTTATATTAAACAAACACACACATATATATATATA [CACACA_site8749] | 10.2 ± 0.26
32 | AAGTATAACCTTTATAATAATGACATGACCGATTTT [CACACA_negctrl_site395] | 8.26 ± 0.34
33 | TTCTAACTTTTAAACACACAAATATAAATAAGTATA [CACACA_site7473] | 8.29 ± 0.62
34 | AATAAAAATAAAAGCACACATAAATATATATATATT [CACACA_site1441] | 8.66 ± 0.39
35 | AAAAAATAAATAAACATAAATAAATAAATAAATATA [XGTACX_negctrl_site340] | 8.49 ± 0.33
36 | GTTTGGTGGTGTTTTGGTACGTACGGGGGTGTATGT [XGTACX_site1211] | 9.66 ± 0.2
37 | ACGTATCAAAAAATTTGTACATATATATATATATAT [XGTACX_site1024] | 10.1 ± 0.35
38 | AATATATTTTAATACACACACACATATATATATATA [CACACA_site5969] | 10.3 ± 0.34
39 | TTATAAATGTAACGATGTACTTTTAAAAGTTTCCTT [XGTACX_site109] | 8.36 ± 0.38
40 | TATATATATATATGTGCACACATAATAAAAAAAAAA [CACACA_site3830] | 10.32 ± 0.064
41 | ACATAAATAAATTAATGTACATATATATTTGTATAT [XGTACX_site3160] | 8.36 ± 0.28
42 | TATATATATATGTGCACACATAATAAAAAAAAAAAT [CACACA_site3831] | 9.9 ± 0.11
43 | ATATATATATATATATGTACACATATACGCTTTTTC [XGTACX_site3838] | 10.3 ± 0.28
44 | ATTTTTGTTATTACATGTACCCATAATTATTATTAA [XGTACX_site3558] | 9.22 ± 0.44
45 | ATTTATTGACTATTTACACACATATTTATTATAATA [CACACA_site1624] | 8.9 ± 0.52
46 | TTCAAATATAAATACACACACATAGCTACAAAATAA [CACACA_site4172] | 8.95 ± 0.42
47 | TATAACAAAATATTCACACATATAAGTAAATAAAGG [CACACA_site5777] | 8.73 ± 0.28
48 | AAAAAAAAAAGAAACACACACATATATATATATAAT [CACACA_site5052] | 8.61 ± 0.52
49 | TATATAAATATATATACACACAAAAAAAAAAAAAAA [CACACA_site1406] | 8.36 ± 0.52
